Reference: PubChem BioAssay (Tox21)
Inconclusive results are not listed. Active and inactive are the calls of the source. Unless noted, calls follow the shape of the dose curve; as a rule, active = well fitted curve in the direction sought with a large enough effect in the repeat runs; inconclusive = weak or mixed curves; inactive = no such curve, though single readings can be large; an effect the other way counts as inactive or inconclusive.

How the values were obtained:
[1] = qHTS assay to identify small molecule agonists of the peroxisome proliferator-activated receptor delta (PPARd) signaling pathway - cell viability counter screen (AID 743211); also: nearly all actives have a fitted effect of over 55% in size
Outline: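 Viability of GeneBLAzer PPARd UAS-bla HEK293H cells was assessed after 17 h compound incubation at 37C, using CellTiter-Glo reagent added after the reporter read and luminescence recorded 30 min later.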

[2] = target: Peroxisome proliferator-activated receptor delta (Homo sapiens) (UniProt Q03181); assay: qHTS assay to identify small molecule agonists of the peroxisome proliferator-activated receptor delta (PPARd) signaling pathway (AID 743212; calls by dose curve;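 also: HEK293H cells with PPARd UAS beta-lactamase reporter GeneBLAzer system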)
Peroxisome proliferator-activated receptor delta (Homo sapiens), sequence (Q03181 whole entry, looked up): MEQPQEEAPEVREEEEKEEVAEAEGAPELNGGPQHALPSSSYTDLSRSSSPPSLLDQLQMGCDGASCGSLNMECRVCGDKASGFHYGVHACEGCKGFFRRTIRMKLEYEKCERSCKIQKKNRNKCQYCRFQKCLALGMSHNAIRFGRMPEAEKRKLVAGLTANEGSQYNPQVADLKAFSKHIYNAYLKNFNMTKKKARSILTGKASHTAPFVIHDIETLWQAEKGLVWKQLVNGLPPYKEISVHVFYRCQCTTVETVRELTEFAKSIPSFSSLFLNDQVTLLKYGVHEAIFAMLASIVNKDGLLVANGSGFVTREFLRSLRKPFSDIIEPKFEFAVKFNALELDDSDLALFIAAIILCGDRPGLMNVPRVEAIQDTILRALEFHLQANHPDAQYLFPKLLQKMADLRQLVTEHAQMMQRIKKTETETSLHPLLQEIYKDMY
Outline: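 Steps: seed PPARd-bla HEK293H cells; incubate 5 h, 37 C, 5% CO2; add compounds in DMSO; incubate, 37 C; add LiveBLAzer B/G FRET substrate; hold 2 h at room temperature; measure fluorescence.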

[3] = qHTS assay to identify small molecule antagonists of the peroxisome proliferator-activated receptor delta (PPARd) signaling pathway - cell viability counter screen (AID 743213); also: nearly all actives have a fitted effect of over 50% in size
Outline: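 In this counter screen, HEK293H cells carrying a UAS-beta-lactamase reporter are co-treated with test compounds and 300 nM L165041 (final) for 17 h at 37 C; cell viability is quantified by CellTiter-Glo luminescence.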

[4] = qHTS assay to identify small molecule agonists of the farnesoid-X-receptor (FXR) signaling pathway - cell viability counter screen (AID 743218); also: nearly all actives have a fitted effect of over 45% in size
Outline: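 Viability of FXR-bla HEK 293T cells is measured by ATP-based CellTiter-Glo luminescence following 16 h compound treatment at 37 C and a prior 2 h room-temperature beta-lactamase substrate step.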

[5] = qHTS assay to identify small molecule antagonists of the farnesoid-X-receptor (FXR) signaling pathway - cell viability counter screen (AID 743221; active = well fitted cell-killing curve with a large enough effect in the repeat runs, not every such curve was filed as active; also: nearly all actives have a fitted effect of over 50% in size)
Outline: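 Quantitative HTS of the Tox21 10K library run in parallel with the beta-lactamase reporter read. HEK 293T cells carrying a UAS-driven bla reporter got compound and 50 uM CDCA (final) for 16 h; ATP-based luminescence followed.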

[6] = qHTS assay to identify small molecule antagonists of the vitamin D receptor (VDR) signaling pathway - cell viability counter screen (AID 743225); also: nearly all actives have a fitted effect of over 50% in size
Outline: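 Cells (VDR-UAS-bla HEK 293T) are plated, rested 4 h at 37C, dosed with compound and 3 nM final 1-alpha,25-dihydroxy vitamin D3, and incubated 16 h. Viability is taken from CellTiter-Glo luminescence in the reporter wells.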

[7] = qHTS assay to identify small molecule agonists of the NFkB signaling pathway (AID 1159509; active = well fitted curve in the direction sought with a large enough effect in the signal ratio in the repeat runs, not every such curve was filed as active; the % refers to the signal ratio; also: series mostly up to about 61 µM)
Outline: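 Readout: FRET fluorescence, 405 nm excitation, 460/530 nm emission; beta-lactamase expression disrupts FRET. Cells: ME-180 stably carrying NF-kB-driven bla reporter. Compound exposure 5 hr, 37 C, 5% CO2.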

[8] = qHTS assay to identify small molecule agonists of the NFkB signaling pathway - cell viability counter screen (AID 1159515; calls by dose curve; also: series mostly up to about 61 µM; nearly all actives have a fitted effect of over 55% in size)
Outline: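 Parallel cytotoxicity counter screen in ME-180 cells carrying an NFkB-response-element beta-lactamase reporter, 2,000 cells/well. Compound exposure lasted 5 hr at 37 C, 5% CO2. Cell viability was quantified by CellTiter-Glo luminescence.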

[9] = qHTS assay to identify small molecule agonists of the endoplasmic reticulum stress response signaling pathway (AID 1159516; active = well fitted activation curve with a large enough effect in the signal ratio in the repeat runs, not every such curve was filed as active; the % refers to the signal ratio)
Outline: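 Using a HeLa line with an ESRE-driven beta-lactamase gene, agonist activity was measured by FRET substrate fluorescence (460 and 530 nm emission) after cells were treated with compounds for 5 hr at 37 C and 5% CO2.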

[10] = qHTS assay to identify small molecule agonists of the endoplasmic reticulum stress response signaling pathway - cell viability counter screen (AID 1159517; calls by dose curve;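 also: HeLa cells carrying an ER stress response element beta-lactamase reporter; series mostly up to about 61 µM; nearly all actives have a fitted effect of over 50% in size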)
Outline: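 After overnight attachment, ESRE-bla HeLa cells were treated with Tox21 library compounds for 5 hr. CellTiter-Glo luminescence, read 30 min post-addition at room temperature, reported viability.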

[11] = qHTS assay to identify small molecule antagonists of the retinoid-related orphan receptor gamma (ROR-gamma) signaling pathway - cell viability counter screen (AID 1159520); also: nearly all actives have a fitted effect of over 50% in size
Outline: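 Cytotoxicity was read from cellular ATP (CellTiter-Glo luminescence) after 16 hr at 37 C with 1 uM doxycycline induction. The inducer was added 2 hr after compound transfer to Tet-on ROR gamma CHO cells.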

[12] = target: Nuclear receptor ROR-gamma (Homo sapiens) (UniProt P51449); assay: qHTS assay to identify small molecule antagonists of the retinoid-related orphan receptor gamma (ROR-gamma) signaling pathway (AID 1159521)
Outline: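 RORγ antagonism is scored from reduced reporter luminescence in Tet-on CHO cells. Induction used 1 uM final doxycycline hyclate for 16 h at 37 C, following a 2 h compound exposure.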

[13] = qHTS assay to identify small molecule agonists of the AP-1 signaling pathway - cell viability counter screen (AID 1159525; calls by dose curve; also: nearly all actives have a fitted effect of over 55% in size)
Outline: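 Intracellular ATP by Cell Titer Glo luminescence (30 min, RT) in the same ME-180 AP-1-bla wells after the 5 h compound exposure at 37 °C. Normalised to tetra n-octyl ammonium bromide and DMSO controls.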

[14] = qHTS assay to identify small molecule agonists of the AP-1 signaling pathway (AID 1159526; calls by dose curve)
[15] = target: Peroxisome proliferator-activated receptor delta (Homo sapiens) (UniProt Q03181); assay: qHTS assay to identify small molecule antagonists of the peroxisome proliferator-activated receptor delta (PPARd) signaling pathway (AID 743215; active = well fitted inhibition curve with a large enough effect in the signal ratio in the repeat runs, not every such curve was filed as active; the % refers to the signal ratio;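 also: cells stimulated with agonist L165041 at 300 nM final during compound exposure; series mostly up to about 62 µM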)
Outline: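 Plated HEK293H PPARd-bla cells rested 5 h at 37 C and 5% CO2. Compound, then agonist L165041 at 300 nM final, was added; 17 h at 37 C followed. Substrate loading, 2 h room temperature, fluorescence measured.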

[16] = target: Bile acid receptor (Homo sapiens) (UniProt Q96RI1); assay: qHTS assay to identify small molecule antagonists of the farnesoid-X-receptor (FXR) signaling pathway (AID 743217; active = well fitted inhibition curve with a large enough effect in the signal ratio in the repeat runs, not every such curve was filed as active; the % refers to the signal ratio)
Bile acid receptor (Homo sapiens), sequence (Q96RI1 whole entry, looked up): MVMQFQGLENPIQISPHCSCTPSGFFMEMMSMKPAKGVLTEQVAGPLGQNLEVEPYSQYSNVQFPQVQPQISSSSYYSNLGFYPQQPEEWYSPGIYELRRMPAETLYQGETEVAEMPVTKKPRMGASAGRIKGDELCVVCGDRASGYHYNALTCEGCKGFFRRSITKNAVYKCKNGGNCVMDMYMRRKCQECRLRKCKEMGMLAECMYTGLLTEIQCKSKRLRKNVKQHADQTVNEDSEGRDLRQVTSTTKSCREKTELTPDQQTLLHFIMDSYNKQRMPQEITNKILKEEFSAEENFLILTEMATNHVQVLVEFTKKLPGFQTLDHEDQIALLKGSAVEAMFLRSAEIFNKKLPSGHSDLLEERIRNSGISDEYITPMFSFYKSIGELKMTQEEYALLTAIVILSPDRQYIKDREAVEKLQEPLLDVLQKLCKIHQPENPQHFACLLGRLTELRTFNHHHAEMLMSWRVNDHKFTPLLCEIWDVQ
Outline: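 Screen of the Tox21 10K library in quantitative HTS format using FXR-UAS-bla HEK 293T reporter cells. Agonist chenodeoxycholic acid, 50 uM final, added with compounds; 16 h incubation at 37 °C; beta-lactamase FRET fluorescence measured.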

[17] = target: Bile acid receptor (Homo sapiens) (UniProt Q96RI1); assay: qHTS assay to identify small molecule agonists of the farnesoid-X-receptor (FXR) signaling pathway (AID 743220; active = well fitted activation curve with a large enough effect in the signal ratio in the repeat runs, not every such curve was filed as active; the % refers to the signal ratio)
Outline: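 FXR-UAS-bla HEK 293T cells carrying a UAS-driven beta-lactamase reporter were plated for 5 h at 37C/5% CO2, then exposed to DMSO-dissolved Tox21 10K compounds for 16 h at 37C. A LiveBLAzer B/G FRET substrate was loaded for 2 h at room temperature before fluorescence reading.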

[18] = qHTS assay to identify small molecule agonists of the vitamin D receptor (VDR) signaling pathway - cell viability counter screen (AID 743224)
Outline: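 Compounds were pin-transferred onto VDR-bla cells plated 4 h earlier; following 16 h incubation at 37C, cell viability was quantified by CellTiter-Glo luminescence after 30 min at room temperature.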

[19] = target: Vitamin D3 receptor (Homo sapiens) (UniProt P11473); assay: qHTS assay to identify small molecule agonists of the vitamin D receptor (VDR) signaling pathway (AID 743222; calls by dose curve)
Vitamin D3 receptor (Homo sapiens), sequence (P11473 whole entry, looked up): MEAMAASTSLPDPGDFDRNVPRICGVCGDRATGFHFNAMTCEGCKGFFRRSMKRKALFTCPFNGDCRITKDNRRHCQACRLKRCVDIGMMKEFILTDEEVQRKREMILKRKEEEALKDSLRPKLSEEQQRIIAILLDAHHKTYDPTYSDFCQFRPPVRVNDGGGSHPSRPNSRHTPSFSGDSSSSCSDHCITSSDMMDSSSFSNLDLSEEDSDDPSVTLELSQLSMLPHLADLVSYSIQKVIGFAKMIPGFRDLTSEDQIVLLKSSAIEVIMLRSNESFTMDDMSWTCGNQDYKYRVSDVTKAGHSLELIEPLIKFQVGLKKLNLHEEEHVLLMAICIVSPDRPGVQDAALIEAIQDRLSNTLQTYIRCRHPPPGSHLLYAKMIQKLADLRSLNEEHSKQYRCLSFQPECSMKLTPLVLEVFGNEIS
Outline: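 Fluorescence from cleaved LiveBLAzer B/G FRET substrate served as readout. VDR-bla cells had been treated 16 h at 37C with test compounds in DMSO, following a 4 h settling period, and substrate was loaded for 2 h at RT.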

[20] = target: Vitamin D3 receptor (Homo sapiens) (UniProt P11473); assay: qHTS assay to identify small molecule antagonists of the vitamin D receptor (VDR) signaling pathway (AID 743223; active = well fitted inhibition curve with a large enough effect in the signal ratio in the repeat runs, not every such curve was filed as active; the % refers to the signal ratio)
Outline: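 Fluorescence from LiveBLAzer B/G FRET substrate, read after 2 h at room temperature, reflects beta-lactamase reporter activity in VDR-bla cells treated 16 h at 37C with compounds and agonist 1alpha,25-dihydroxyvitamin D3 (3 nM final).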

Measured: Potency

C/C=C/c1ccc(OC)cc1
not listed: [15] | [16] | [17] | [18] | [19] | [20]
inactive: all other assays above

OCCc1ccccc1
not listed: [19] | [20]
inactive: all other assays above

O=C(O)CS
not listed: [12] | [16] | [17]
inactive: all other assays above

CC(O)C(=O)O (configuration not stated)
not listed: [8] | [18]
inactive: all other assays above

O=C(O)C(=O)O
not listed: [2] | [12] | [15] | [16] | [17] | [18]
inactive: all other assays above

CC(C)(Oc1ccc(C2CC2(Cl)Cl)cc1)C(=O)O (configuration not stated)
not listed: [16] | [17] | [18]
inactive: all other assays above

Cc1ccc(C)c(OCCCC(C)(C)C(=O)O)c1
not listed: [18] | [19] | [20]
inactive: all other assays above

CCCNC(=O)NS(=O)(=O)c1ccc(Cl)cc1
not listed: [16] | [17]
inactive: all other assays above

O=C(O)c1cccc([N+](=O)[O-])c1
not listed: [2] | [15] | [16] | [17] | [19] | [20]
inactive: all other assays above
